# USP30 block: inhibitors of human USP30 deubiquitinase. Ubiquitin carboxyl-terminal hydrolase 30 (Homo sapiens), Q70CQ3. purified USP30, Ub-rhodamine cleavage fluorescence. inhibition, % at 25 µM. 5.3% of 47,000 active. AID 1645860, 2021
# Target sequence (Q70CQ3 whole entry, looked up): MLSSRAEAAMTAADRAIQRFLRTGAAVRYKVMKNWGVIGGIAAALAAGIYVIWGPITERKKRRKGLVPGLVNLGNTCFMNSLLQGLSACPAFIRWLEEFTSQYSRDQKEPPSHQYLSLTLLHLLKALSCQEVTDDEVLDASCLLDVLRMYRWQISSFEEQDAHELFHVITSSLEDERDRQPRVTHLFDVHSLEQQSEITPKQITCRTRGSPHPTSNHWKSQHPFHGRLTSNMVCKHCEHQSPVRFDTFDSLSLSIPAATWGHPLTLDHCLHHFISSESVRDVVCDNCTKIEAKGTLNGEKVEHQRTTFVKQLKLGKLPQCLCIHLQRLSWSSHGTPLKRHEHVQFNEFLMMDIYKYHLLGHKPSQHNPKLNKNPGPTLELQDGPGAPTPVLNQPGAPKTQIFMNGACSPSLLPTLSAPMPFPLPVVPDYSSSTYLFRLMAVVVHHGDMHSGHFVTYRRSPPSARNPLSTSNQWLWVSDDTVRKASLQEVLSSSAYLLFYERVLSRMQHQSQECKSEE
# USP28 block: inhibitors of human USP28 deubiquitinase. inhibition, % at 25 µM. 3% of 47,000 active. purified USP28, Ub-rhodamine cleavage fluorescence, 30 min. Ubiquitin carboxyl-terminal hydrolase 28 (Homo sapiens), Q96RU2
# A number is an active result; n = inactive. Only some compounds are listed: those with a hit (about 7% of all), similar ones and a draw of the others. No stated cut-off is given here; in the data, active means inhibition above about 30%; inactive means the rest.
SMILES,USP30 block,USP28 block
Cc1ccc(-n2nnc(C(=O)NCc3ccccn3)c2C)c(C)c1,n,n
COCCN1Cc2cccc(C(=O)NCc3ccccc3OC)c2C1=O,n,n
COc1cccc(-c2cc(C(F)(F)F)nc(-n3cc([N+](=O)[O-])c(OC)n3)n2)c1,n,n
Cc1ccc(S(=O)(=O)N2CCCCC2)cc1NC(=O)c1cc2c(s1)CCC2,n,n
CC(C)Cc1nc2sc3c(NC4CCCCC4)ncnc3c2c2c1CCC2,n,n
COc1ccc(CCN2CCOc3nc4c(C)cccc4cc3C2)cc1OC,n,n
CN(C)S(=O)(=O)c1ccc(S(=O)(=O)NCCc2ccc3c(c2)OCO3)cc1,45,n
COc1cc(CCNC(=O)Cc2cccc(Br)c2)ccc1OCc1ccccc1,48.5,n
Cc1cc2nc(N3CCOCC3)n(CC(=O)Nc3ccccc3)c(=O)c2n1C,n,n
O=C(NCc1ccccn1)c1nc(-c2ccc(F)cc2)no1,n,n
Cc1scc2nc(C(=O)N3CCCC3)nc(N3CCOCC3)c12,n,n
CC1CC(=O)Nc2cc(S(=O)(=O)N3CCC4(CC3)OCCO4)ccc2S1 (stereo not given),n,n
O=C(NCc1ccc(Cl)cc1)c1ccc(N2CCCS2(=O)=O)cc1,n,45
COc1ccc(C(=O)Nc2ccccc2C(=O)NC(Cc2ccc(O)cc2)C(=O)NNC(=O)Cc2ccc(OC)c(OC)c2)cc1 (stereo not given),31,n
CC1(C)Cc2c(c(N3CCOCC3)nc3sc4c(NCc5ccccn5)ncnc4c23)CO1,n,n
COc1ccc(Nc2nc3c(S(=O)(=O)c4ccc(C(C)C)cc4)nnn3c3ccccc23)cc1,32,n
Cc1ccc(C(O)Cn2cc(C(=O)Nc3ccccc3)nn2)cc1 (stereo not given),35,n
Cc1cccc(C)c1OCCN1C(=O)C2CN(C(N)=O)CCN2C1=O (stereo not given),n,n
Cc1nc(OCc2ccccc2C#N)c2ccccc2n1,n,n
CC(C)[C@H]1CC[C@@]2(CO2)[C@H]2C(=O)OCC(C(=O)O)=C[C@H]12,64,71
CC(C)c1ccc(C(=O)Nc2ncc(C(N)=O)s2)cc1,n,n
Cn1nc(-c2ccccc2)cc1C(=O)N1CCc2nc(NC(=O)c3ccco3)sc2C1,n,n
COc1ccc(C(=O)Nc2ccc3c(c2)Sc2ncccc2C(=O)N3C)cn1,n,65.2
Cn1nc(C(=O)Nc2ccccc2)c2c1CCN(C(=O)Nc1ccccc1Cl)C2,n,n
CC(C)c1ccc(NC(=O)c2ccc(C3Nc4ccccc4S(=O)(=O)N3)cc2)cc1 (stereo not given),51,n
SMILES,USP30 block,USP28 block
COc1ccc(OC)c(NC(=O)Cn2c(=O)n(CC3CCC(C(=O)NCCc4ccccc4)CC3)c(=O)c3ccccc32)c1 (stereo not given),36,n
Cc1cccc(NC(=O)CSc2ccc3nc(-c4ccccc4)cn3n2)c1C,n,n
COc1ccccc1Nc1ncc(C(=O)NCc2ccc(F)cc2)c2ccccc12,n,n
COCC1CN(C(=O)c2ccccn2)Cc2c1cnn2CC1CC1 (stereo not given),n,n
Cc1ccc(COc2cc(C(=O)NCc3ccccc3C)c3ccccc3n2)cc1,43,n
COc1ccc(OC)c(-c2noc(N(C)Cc3ccccc3)n2)c1,n,n
Cc1ccc(C(=O)O)cc1NC(=O)C(Sc1cccc(NC(=O)c2cccc(Cl)c2)c1)c1ccccc1 (stereo not given),91,47
COc1ccc(-n2nc(C)c3sc(N4CCC(NC(C)=O)CC4)nc32)cc1,n,n
Cc1ccoc1C(=O)N1CCN(C2CCN(Cc3nccs3)CC2)C(=O)C1,n,n
Cc1cccc(OCC(=O)Oc2ccc(-n3cnnn3)cc2)c1C,n,n
O=C(COc1ccc(F)cc1)N(Cc1cccc(F)c1)c1ccccn1,n,n
N#Cc1cccc(CN2CCCC2c2nc(-c3ccccc3)n[nH]2)c1 (stereo not given),n,n
O=C(COc1ccc(N2CC(C(=O)NCc3ccc4c(c3)OCO4)CC2=O)cc1)Nc1ccc(F)cc1 (stereo not given),57,n
CCOC(=O)c1c(-c2ccccc2Cl)csc1NC(=O)CNc1cccc(O)c1,n,39.0
CCOC(=O)C(C)Sc1nc(=O)n2cccc(C)c2n1 (stereo not given),30,n
Cc1cccc(NC(=O)Cn2c(C)nc3c(c2=O)CCN(Cc2ccccc2)C3)c1C,n,n
Cc1cc(C)n(CC2CN(Cc3nc(-c4ccoc4)no3)CCO2)n1 (stereo not given),n,n
COc1ccccc1C(=O)Nc1cc(-c2ccc(F)c(F)c2)no1,44.0,n
CC1(C)CC(=O)c2cnc(NC(=O)c3ccco3)nc2C1,n,n
CCOc1ccccc1NC(=O)Cn1c(=O)n(CCC(=O)NC2CCCC2)c(=O)c2ccccc21,n,n
COc1ccc(Cl)cc1NC(=O)Cn1c(=O)n(CCCCC(=O)NCCc2ccccc2)c(=O)c2ccccc21,n,n
O=C(Nc1ccccc1F)c1nc(-c2cn(-c3ccc(F)cc3)nn2)no1,n,n
Cc1n[nH]c(C)c1-c1cnc(CC2CCCN(S(=O)(=O)N(C)C)C2)cn1 (stereo not given),n,n
COc1ccc(S(=O)(=O)NCc2ccc(C(=O)N3CCN(c4ccccn4)CC3)cc2)cc1,n,n
CCn1c(=O)c(C(=O)Nc2ccc(Br)cc2)nc2ccccc21,n,n
SMILES,USP30 block,USP28 block
COc1ccccc1-c1nnc2sc(COc3cccc(C)c3)nn12,42,n
COc1ccc(OC)c(CCNC(=O)c2ccc3c(=O)n4c(nc3c2)CCCC4)c1,n,n
O=c1cc(Cc2ccccc2)nc2c(-c3ccccc3)c(COc3ccccc3)[nH]n12,40.2,40.7
O=C(Cn1ncc2c(N3CCCCC3)ncnc21)NCc1ccc2c(c1)OCO2,55,n
COc1cc(OC)cc(C(=O)Nc2ccc3c(c2)Sc2ncccc2C(=O)N3C)c1,n,n
O=C1c2[nH]nc(-c3ccccc3O)c2C(c2ccc(F)cc2)N1Cc1ccco1 (stereo not given),51.6,51.7
COc1ccc(NC(=O)NC(COC(=O)Nc2ccc(OC)cc2)c2ccccc2)cc1 (stereo not given),95,33
O=C1CCCC2=C1C(c1ccco1)Nc1cc(C(=O)c3ccccc3)ccc1N2 (stereo not given),n,n
O=C(COc1cccnc1[N+](=O)[O-])N1CCC(Cc2ccccc2)CC1,n,n
CC(C)(C)C(=O)COC(=O)c1c2c(nc3ccccc13)CCCCC2,n,n
CCc1cccc(C)c1NC(=O)Cn1c(=O)nc(N(C)c2ccccc2)c2ccccc21,n,n
CC(=O)N1CCCc2cc(S(=O)(=O)NCc3ccc4c(c3)OCO4)ccc21,n,n
Cn1ncc2c(N3CCOCC3)nc(C(=O)NCc3ccc(Cl)cc3)nc21,n,n
CCOC(=O)CSc1nc2nccnc2c(=O)n1Cc1ccccc1,n,n
Cc1ccc(Cc2nc(-c3ccc(S(=O)(=O)N4CCOCC4)cc3)no2)cc1,n,n
Cc1ccc(C)c(C(=O)Cn2c(=O)c3c(ncn3CCC(C)C)n(Cc3ccccc3)c2=O)c1,n,n
O=C(COc1ccc(-n2cnnn2)cc1)Nc1cc(Cl)ccc1Oc1ccccc1,n,n
O=C(O)c1ccccc1C(=O)Nc1ccc(SC(C(=O)Nc2cccc(Cl)c2)c2ccccc2)cc1 (stereo not given),n,34
